Test results reported in the supplement of paper PMC7724964.
± gives the standard deviation of the averaged measurements.

Assays:
Assay in all cases: phage ELISA signal ratio (GST-PRM binding over GST background); higher = stronger binding of peptide-phage to the PRM
[1] = molecular target: PDCD6 23-191 EF-hand_5+EF-hand_7 (domain begin residue: 23, domain end residue: 191), O75340
Method in brief: (§1)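 Human peptide recognition domains were expressed in 96-well plates as fusions to the C-terminus of glutathione S-transferase (GST) and selected against an M13 phage library displaying randomized hexadecapeptides, cysteine-free and glycine-flanked, on the gene-8 major coat protein. Five selection rounds were run, and approximately 48 individual clones from rounds 4 and 5 were tested by phage ELISA. Each value is the ELISA signal on the GST-domain fusion divided by the signal on GST alone. Positive clones were sequenced.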

[2] = molecular target: PIKFYVE 347-450 DEP (domain begin residue: 347, domain end residue: 450), Q9Y2I7
Method in brief: as §1

[3] = molecular target: PAF1 165-376 Paf1 (domain begin residue: 165, domain end residue: 376), Q8N7H5
Method in brief: as §1

[4] = molecular target: PCNA 1-261 PCNA_N+PCNA_C (domain begin residue: 1, domain end residue: 261), P12004
Method in brief: as §1

[5] = molecular target: PHF19 190-255 PHD (domain begin residue: 190, domain end residue: 255), Q5T6S3
Method in brief: as §1

[6] = molecular target: T1, PDCD6IP 3-392 BRO1 (domain begin residue: 3, domain end residue: 392), Q8WUM4
T1 chain: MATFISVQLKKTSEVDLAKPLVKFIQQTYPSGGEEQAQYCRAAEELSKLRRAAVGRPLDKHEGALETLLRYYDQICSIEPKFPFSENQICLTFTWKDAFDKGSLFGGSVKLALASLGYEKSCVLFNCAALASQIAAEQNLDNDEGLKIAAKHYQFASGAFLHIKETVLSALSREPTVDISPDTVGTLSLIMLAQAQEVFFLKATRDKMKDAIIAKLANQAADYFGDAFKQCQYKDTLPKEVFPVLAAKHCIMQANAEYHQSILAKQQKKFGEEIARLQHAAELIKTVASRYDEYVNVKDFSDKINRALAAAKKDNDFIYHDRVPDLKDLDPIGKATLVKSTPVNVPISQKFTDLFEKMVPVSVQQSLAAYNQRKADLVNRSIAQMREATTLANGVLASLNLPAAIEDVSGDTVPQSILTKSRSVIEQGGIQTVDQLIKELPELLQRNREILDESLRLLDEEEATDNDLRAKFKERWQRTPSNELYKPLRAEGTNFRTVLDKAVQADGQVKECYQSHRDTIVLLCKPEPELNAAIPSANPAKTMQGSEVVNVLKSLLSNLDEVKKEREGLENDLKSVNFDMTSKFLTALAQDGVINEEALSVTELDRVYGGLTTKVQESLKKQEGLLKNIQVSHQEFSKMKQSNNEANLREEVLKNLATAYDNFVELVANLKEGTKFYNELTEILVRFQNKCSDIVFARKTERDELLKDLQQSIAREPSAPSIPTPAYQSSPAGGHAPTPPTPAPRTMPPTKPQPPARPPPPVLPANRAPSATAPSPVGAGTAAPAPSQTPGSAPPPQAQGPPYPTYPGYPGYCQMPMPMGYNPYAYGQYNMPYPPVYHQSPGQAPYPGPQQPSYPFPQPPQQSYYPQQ
Method in brief: as §1

[7] = molecular target: PCMT1 1-227 PCMT (domain begin residue: 1, domain end residue: 227), P22061
Method in brief: as §1

Chain of PDCD6 23-191 EF-hand_5+EF-hand_7 (domain begin residue: 23, domain end residue: 191), O75340 (O75340 whole entry, the tested form may be a part): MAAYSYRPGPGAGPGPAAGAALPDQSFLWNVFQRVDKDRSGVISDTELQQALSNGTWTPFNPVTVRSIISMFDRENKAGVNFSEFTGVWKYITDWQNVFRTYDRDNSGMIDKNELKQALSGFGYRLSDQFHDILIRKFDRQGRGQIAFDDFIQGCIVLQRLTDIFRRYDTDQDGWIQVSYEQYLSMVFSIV
Chain of PCMT1 1-227 PCMT (domain begin residue: 1, domain end residue: 227), P22061 (P22061 whole entry): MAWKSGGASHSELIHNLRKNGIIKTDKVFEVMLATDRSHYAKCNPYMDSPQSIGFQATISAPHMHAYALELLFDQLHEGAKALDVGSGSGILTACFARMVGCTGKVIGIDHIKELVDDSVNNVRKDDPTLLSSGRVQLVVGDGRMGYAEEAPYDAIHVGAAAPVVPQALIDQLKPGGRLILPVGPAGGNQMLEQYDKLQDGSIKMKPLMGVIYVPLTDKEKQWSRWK
Chain of PCNA 1-261 PCNA_N+PCNA_C (domain begin residue: 1, domain end residue: 261), P12004 (P12004 whole entry): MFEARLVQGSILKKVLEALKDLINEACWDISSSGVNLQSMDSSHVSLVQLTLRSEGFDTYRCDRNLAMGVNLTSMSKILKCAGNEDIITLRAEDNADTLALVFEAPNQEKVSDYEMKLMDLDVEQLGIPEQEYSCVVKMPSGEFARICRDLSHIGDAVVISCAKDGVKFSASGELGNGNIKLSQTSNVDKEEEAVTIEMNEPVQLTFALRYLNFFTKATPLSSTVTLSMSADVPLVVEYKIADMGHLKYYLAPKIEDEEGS
Chain of PIKFYVE 347-450 DEP (domain begin residue: 347, domain end residue: 450), Q9Y2I7 (Q9Y2I7 whole entry): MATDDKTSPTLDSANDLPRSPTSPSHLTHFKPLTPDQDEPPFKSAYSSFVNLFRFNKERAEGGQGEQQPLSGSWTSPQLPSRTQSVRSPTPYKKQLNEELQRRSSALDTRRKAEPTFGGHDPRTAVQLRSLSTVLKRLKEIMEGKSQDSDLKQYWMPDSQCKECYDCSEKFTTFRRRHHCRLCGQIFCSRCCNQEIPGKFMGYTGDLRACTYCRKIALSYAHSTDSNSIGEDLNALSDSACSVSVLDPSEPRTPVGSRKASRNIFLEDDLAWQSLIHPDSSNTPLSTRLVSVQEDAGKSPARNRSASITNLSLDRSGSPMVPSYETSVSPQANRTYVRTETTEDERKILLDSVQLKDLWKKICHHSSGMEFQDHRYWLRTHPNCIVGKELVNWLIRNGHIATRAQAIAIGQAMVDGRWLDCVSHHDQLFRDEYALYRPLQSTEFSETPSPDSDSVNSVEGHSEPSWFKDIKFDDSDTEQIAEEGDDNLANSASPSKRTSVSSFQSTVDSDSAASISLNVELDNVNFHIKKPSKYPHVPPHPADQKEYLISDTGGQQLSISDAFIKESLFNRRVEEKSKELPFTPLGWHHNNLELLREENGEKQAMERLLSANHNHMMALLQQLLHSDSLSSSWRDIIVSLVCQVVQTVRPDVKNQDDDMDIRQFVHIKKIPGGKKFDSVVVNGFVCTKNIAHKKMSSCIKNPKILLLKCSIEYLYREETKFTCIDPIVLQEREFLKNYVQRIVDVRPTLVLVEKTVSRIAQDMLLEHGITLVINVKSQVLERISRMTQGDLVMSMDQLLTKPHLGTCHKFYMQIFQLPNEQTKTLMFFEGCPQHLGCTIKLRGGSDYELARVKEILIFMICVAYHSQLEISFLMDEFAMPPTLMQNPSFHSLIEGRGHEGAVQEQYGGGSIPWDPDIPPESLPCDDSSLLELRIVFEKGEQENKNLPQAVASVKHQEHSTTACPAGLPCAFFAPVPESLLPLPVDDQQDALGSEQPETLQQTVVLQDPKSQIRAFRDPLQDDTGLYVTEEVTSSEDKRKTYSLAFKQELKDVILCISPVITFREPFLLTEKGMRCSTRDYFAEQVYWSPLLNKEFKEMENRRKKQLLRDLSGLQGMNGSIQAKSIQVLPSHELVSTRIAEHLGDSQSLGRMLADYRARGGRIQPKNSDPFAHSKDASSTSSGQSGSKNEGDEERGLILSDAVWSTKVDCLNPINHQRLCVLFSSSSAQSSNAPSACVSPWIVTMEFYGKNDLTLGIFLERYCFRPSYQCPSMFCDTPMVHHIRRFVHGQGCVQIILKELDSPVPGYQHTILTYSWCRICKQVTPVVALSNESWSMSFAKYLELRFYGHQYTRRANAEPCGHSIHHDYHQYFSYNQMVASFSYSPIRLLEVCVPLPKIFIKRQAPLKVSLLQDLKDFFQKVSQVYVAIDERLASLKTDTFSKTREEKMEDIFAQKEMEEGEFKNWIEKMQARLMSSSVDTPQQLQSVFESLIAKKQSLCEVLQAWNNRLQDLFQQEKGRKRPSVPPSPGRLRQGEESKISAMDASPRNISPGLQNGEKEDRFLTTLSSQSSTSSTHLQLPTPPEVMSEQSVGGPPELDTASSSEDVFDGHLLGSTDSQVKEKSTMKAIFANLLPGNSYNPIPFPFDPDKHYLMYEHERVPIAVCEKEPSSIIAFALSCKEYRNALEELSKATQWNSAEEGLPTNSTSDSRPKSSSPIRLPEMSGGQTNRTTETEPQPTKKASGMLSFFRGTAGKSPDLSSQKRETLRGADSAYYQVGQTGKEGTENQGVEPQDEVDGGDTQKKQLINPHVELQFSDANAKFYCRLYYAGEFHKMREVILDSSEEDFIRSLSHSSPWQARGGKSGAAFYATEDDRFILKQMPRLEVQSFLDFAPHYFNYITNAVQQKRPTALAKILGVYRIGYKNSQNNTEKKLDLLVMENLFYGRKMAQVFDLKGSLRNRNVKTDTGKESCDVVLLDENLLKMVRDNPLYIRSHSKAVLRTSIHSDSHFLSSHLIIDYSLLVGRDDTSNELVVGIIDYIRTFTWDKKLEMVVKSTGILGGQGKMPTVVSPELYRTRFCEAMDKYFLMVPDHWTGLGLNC

Question: VFEPTLASYGWAHWAV was tested. Which “phage ELISA signal ratio” value [1] did it give?
Answer: Its value is 25.1.

Question: With VEQFPYGWADWVHEIV as the binder, how does the “phage ELISA signal ratio” value [1] read?
Answer: The value was 31.3.

Question: Which “phage ELISA signal ratio” value [1] does the source give for WAPWVFMDDAPFDSMV here?
Answer: Its value is 24.8.

Question: VFYGWQDWVVPGDWDV was tested. Which “phage ELISA signal ratio” value [1] did it give?
Answer: The value was 28 ± 2.8.

Question: Which “phage ELISA signal ratio” value [2] does the source give for YALPYEWMWMTDLIQE here?
Answer: Its value is 3.03.

Question: For YPYGWQQWVWESEQVQ, which “phage ELISA signal ratio” value [1] is on record?
Answer: Its value is 27.1.

Question: For YPEFAHYGFADWIYAS, which “phage ELISA signal ratio” value [1] is on record?
Answer: The value was 30.4.

Question: With MDIWDEMALSINPYMY as the binder, how does the “phage ELISA signal ratio” value [3] read?
Answer: The value was 4.38.

Question: For DSHYGWAEWVLQGPVA, which “phage ELISA signal ratio” value [1] is on record?
Answer: The value was 35.1.

Question: VSYGWAHWTMEQGEDA was tested. Which “phage ELISA signal ratio” value [1] did it give?
Answer: Its value is 28.1.

Question: GARQTLITDWLMVSSD was tested. Which “phage ELISA signal ratio” value [4] did it give?
Answer: The value was 15.6.

Question: Which “phage ELISA signal ratio” value [1] does the source give for MSVEPYMPPYGWAEWV here?
Answer: Its value is 22.3.

Question: TPGDLIDFSTLTFYYV was tested. Which “phage ELISA signal ratio” value [5] did it give?
Answer: The value was 7.11.

Question: How did the “phage ELISA signal ratio” value [3] turn out when SELWDHWIEWNDVYQT was run?
Answer: Its value is 3.06.

Question: With WVEYGWQDWVTKFDQQ as the binder, how does the “phage ELISA signal ratio” value [1] read?
Answer: Its value is 27.1.

Question: With LQVEYGWAEWTWIGAD as the binder, how does the “phage ELISA signal ratio” value [1] read?
Answer: Its value is 27.2.

Question: Which “phage ELISA signal ratio” value [1] does the source give for WADWVFQENEKWDLFV here?
Answer: The value was 29.1.

Question: DVAWHVPWEQYFEQET was tested. Which “phage ELISA signal ratio” value [6] did it give?
Answer: The value was 16.8.

Question: Which “phage ELISA signal ratio” value [5] does the source give for KLEMYQGTIPYGNYWP here?
Answer: The value was 6.64.

Question: For FDAYWQDLYMMDLDSF, which “phage ELISA signal ratio” value [6] is on record?
Answer: Its value is 19.8.

Question: MEAPHWVWPPDGYALR was tested. Which “phage ELISA signal ratio” value [5] did it give?
Answer: Its value is 6.23.

Question: With DIPPESYGWAPWVWQV as the binder, how does the “phage ELISA signal ratio” value [1] read?
Answer: The value was 35.3.

Question: With VNYGWTPEVTWWLHEA as the binder, how does the “phage ELISA signal ratio” value [1] read?
Answer: Its value is 14.4.

Question: Which “phage ELISA signal ratio” value [3] does the source give for QVDMMSQLFMMADQWN here?
Answer: Its value is 4.55.

Question: How did the “phage ELISA signal ratio” value [1] turn out when YGWNQILLDESVFHMV was run?
Answer: The value was 26.9.

Question: How did the “phage ELISA signal ratio” value [1] turn out when VPVYGWDPGLWDGHAL was run?
Answer: The value was 35.1.

Question: For IVALESPYGWQDWVTT, which “phage ELISA signal ratio” value [1] is on record?
Answer: The value was 28.1.

Question: With LVGEMSRNVGWAAWVF as the binder, how does the “phage ELISA signal ratio” value [1] read?
Answer: The value was 18.1.

Question: For ADYPFEVWQAWVFEEV, which “phage ELISA signal ratio” value [1] is on record?
Answer: The value was 36.3.

Question: LISGMNGWNYGWADWV was tested. Which “phage ELISA signal ratio” value [1] did it give?
Answer: Its value is 25.8.

Question: How did the “phage ELISA signal ratio” value [1] turn out when QQMLYGWGPMVQEMLV was run?
Answer: Its value is 25.4.

Question: YGWDWEFLEGLQYGKV was tested. Which “phage ELISA signal ratio” value [1] did it give?
Answer: Its value is 32.4.

Question: With QNGTPMPGWAPWVLEV as the binder, how does the “phage ELISA signal ratio” value [1] read?
Answer: Its value is 34.1.

Question: For MPQFGWEEWVLDGIHF, which “phage ELISA signal ratio” value [1] is on record?
Answer: The value was 20.2.

Question: Which “phage ELISA signal ratio” value [7] does the source give for VHWDPYWFLEDNFSNL here?
Answer: Its value is 19.9.

Question: Which “phage ELISA signal ratio” value [1] does the source give for AAQYGWQDWVMVPESM here?
Answer: The value was 32.8.

Question: With FQEVTMYGWRPEYLSD as the binder, how does the “phage ELISA signal ratio” value [1] read?
Answer: The value was 27.7.

Question: For ASGEHAVGWQDWVWIS, which “phage ELISA signal ratio” value [1] is on record?
Answer: Its value is 31.1.

Question: With WEEDFWTGLHFLNNAE as the binder, how does the “phage ELISA signal ratio” value [6] read?
Answer: Its value is 25.5.

Question: QTDYAYGFYPFIEQHF was tested. Which “phage ELISA signal ratio” value [1] did it give?
Answer: Its value is 32.3.

Question: Which “phage ELISA signal ratio” value [7] does the source give for HEFWALYDAMPMRSYV here?
Answer: Its value is 30.9.

Question: Which “phage ELISA signal ratio” value [3] does the source give for WDFPGWSADQMPFSQS here?
Answer: The value was 4.24.

Question: Which “phage ELISA signal ratio” value [3] does the source give for IEVYSYMENMYDHPPV here?
Answer: The value was 3.73.

Question: For EEMQQLGPFYGWQDWV, which “phage ELISA signal ratio” value [1] is on record?
Answer: Its value is 30.5.

Question: For MYGWGPLLMEMNPWQW, which “phage ELISA signal ratio” value [1] is on record?
Answer: The value was 20.8.

Question: Which “phage ELISA signal ratio” value [1] does the source give for LQLEPYGWMDWTWQTA here?
Answer: Its value is 21.9.

Question: Which “phage ELISA signal ratio” value [6] does the source give for WDYMSEEESIRYLIEW here?
Answer: The value was 27.3.

Question: For FYMWQVIDAQAYVDWI, which “phage ELISA signal ratio” value [7] is on record?
Answer: The value was 4.8.

Question: With VDYGWVWESAYTPPMQ as the binder, how does the “phage ELISA signal ratio” value [1] read?
Answer: The value was 26.1.

Question: Which “phage ELISA signal ratio” value [1] does the source give for EPLNYGWEGWLLDGWS here?
Answer: Its value is 28.8.

Question: With WAEWVFSDEDPPGHMV as the binder, how does the “phage ELISA signal ratio” value [1] read?
Answer: Its value is 23.

Question: YGWDPFLENISWSWQA was tested. Which “phage ELISA signal ratio” value [1] did it give?
Answer: Its value is 33.4.

Question: With MDMPYGWMQWVSTEPV as the binder, how does the “phage ELISA signal ratio” value [1] read?
Answer: Its value is 25.4.

Question: For SFLPVSYGWAPWLIET, which “phage ELISA signal ratio” value [1] is on record?
Answer: Its value is 24.1.

Question: Which “phage ELISA signal ratio” value [1] does the source give for VSMTQSESYGWQPWVV here?
Answer: Its value is 27.1.

Question: SHNWWHIIEAQEAMAW was tested. Which “phage ELISA signal ratio” value [7] did it give?
Answer: Its value is 16.

Question: With AQWPMDIGWAPWLLDV as the binder, how does the “phage ELISA signal ratio” value [1] read?
Answer: Its value is 26.8.
